Bioassay records deposited in PubChem by National Center for Advancing Translational Sciences (NCATS).
D2 ag-1 = Beta-Arrestin HTS for Positive Allosteric Modulators of the Human D2 Dopamine Receptor: Agonists. D(2) dopamine receptor (Homo sapiens), P14416. DiscoveRx PathHunter D2 beta-arrestin, luminescence, 90 min; 100% = 57 uM dopamine signal. activation, % (test concentration not listed). 360,000 compounds, 0.084% hits; in the data active = activation above about 40%; inconclusive = between about 15% and that limit
Target sequence (P14416 whole entry, looked up): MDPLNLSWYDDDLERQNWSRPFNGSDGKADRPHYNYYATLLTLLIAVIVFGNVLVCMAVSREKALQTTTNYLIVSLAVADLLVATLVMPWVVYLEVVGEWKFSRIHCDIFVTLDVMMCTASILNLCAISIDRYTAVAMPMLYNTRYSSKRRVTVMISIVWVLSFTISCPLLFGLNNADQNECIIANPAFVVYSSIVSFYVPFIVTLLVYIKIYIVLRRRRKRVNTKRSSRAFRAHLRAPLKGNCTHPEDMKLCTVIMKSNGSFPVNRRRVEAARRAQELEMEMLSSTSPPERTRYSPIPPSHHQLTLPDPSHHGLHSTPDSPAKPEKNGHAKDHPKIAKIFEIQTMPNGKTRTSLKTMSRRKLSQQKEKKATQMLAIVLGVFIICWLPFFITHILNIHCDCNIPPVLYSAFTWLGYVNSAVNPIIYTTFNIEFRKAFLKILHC
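DiscoveRx PathHunter D2 beta-arrestin cells (2,100/well) attached overnight, then compound-stimulated 90 min at 37 C in HBSS/10 mM HEPES/0.1% Tween-20 buffer; beta-galactosidase complementation read by luminescence after 1 h at ambient temperature. Dopamine 57 uM final (EC100) as control.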
D2 PAM-1 = HTS Assay for Positive Allosteric Modulators of the Human D2 Dopamine Receptor: Primary Screen for Potentiators. potentiation, % at 10 µM. HEK293 T-REx D2, calcium flux, EC20 dopamine potentiation. AID 485347, 2010. D(2) dopamine receptor (Homo sapiens), P14416. 340,000 compounds, 0.34% hits;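 active = potentiation over 3 SD above the plate norm, cut at about 30% in these data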
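Primary screen. Calcium kinetics in induced HEK293 T-REx D2 cells: compound pre-addition 180 s, EC20 dopamine, 180 s more.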
D2 ag-2 = HTS Assay for Allosteric Agonists of the Human D2 Dopamine Receptor: Primary Screen for Agonists. HEK293 T-REx D2 cells, calcium flux agonist mode. activation, % at 2 µM. D(2) dopamine receptor (Homo sapiens), P14416. 340,000 compounds, 0.53% hits;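 active = activation over 3 SD above normal in the single-dose calcium agonist read, cut at about 30% in these data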
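HEK293 Trex D2 cells, tetracycline-induced, o/n 30 C 5% CO2; no-wash Ca dye, RT 30–90 min; 10-cycle baseline, 23 nl cpd added, kinetic Ca read 180 s; agonist hits = positive Ca response.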
D2 PAM-2 = Beta-Arrestin HTS for Positive Allosteric Modulators of the Human D2 Dopamine Receptor: Potentiators; D(2) dopamine receptor (Homo sapiens), P14416; DiscoveRx D2 beta-arrestin cells, luminescence, 90 min; 100% = 57 uM dopamine signal; potentiation, % (no concentration beside the values); 360,000 compounds, 0.23% hits; in the data active = potentiation above about 50%; inconclusive = mostly about 30% to 49%
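PathHunter beta-arrestin assay in DiscoveRx D2 cells. Compounds were added with an EC20 of dopamine (50 nM final) for 90 min at 37 deg C. Luminescence was read 1 h after detection reagent, with 57 uM dopamine as the EC100 control.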
D2 antagonist = HTS Assay for Allosteric Antagonists of the Human D2 Dopamine Receptor: Primary Screen for Antagonists. 340,000 compounds, 2% hits. AID 485344, 2010. HEK293 TREx D2 cells, calcium flux, dopamine EC80. inhibition, % at 10 µM. D(2) dopamine receptor (Homo sapiens), P14416; in the data active = inhibition above about 30%; inactive = below that, where a call was filed
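Dopamine at EC80 is the agonist stimulus; test compounds precede it by 180 s. Calcium flux read kinetically in a force-coupled, inducible HEK293 T-REx D2 cell line.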
Hits are given with their value; i = inactive; ? = inconclusive; nt = no result given. The list is not random: actives were taken first. Their share in the collection is about 2.4%.

SMILES	D2 ag-1	D2 PAM-1	D2 ag-2	D2 PAM-2	D2 antagonist
CCOc1ccccc1C(=O)NC(C(=O)Nc1cccc(S(N)(=O)=O)c1)C(C)C (stereo unspecified)	i	i	i	i	33
CCCn1c(N)c(C(=O)CSc2nnc(-c3c[nH]c4ccccc34)n2C2CC2)c(=O)[nH]c1=O	i	nt	nt	i	nt
O=C(O)c1ccc(-n2nnnc2SCc2ccccc2F)cc1	i	i	i	i	37.2
O=C(CC1SC(=NCC2CCCO2)NC1=O)Nc1cc([N+](=O)[O-])ccc1Cl (stereo unspecified)	i	i	i	i	i
CC(C)COCC(CN(Cc1ccccc1)c1ccccc1)N1CCCC1 (stereo unspecified)	i	i	38	i	i
O=C(Nc1cccc(F)c1)c1ccc(-c2ccccc2C(F)(F)F)o1	nt	i	i	nt	i
CC1CCN(C(=O)Cn2ncc3c4ccccc4n(Cc4ccc(Cl)cc4)c3c2=O)CC1	nt	i	i	nt	nt
CN1CCCCC1CCN1c2ccccc2Sc2ccc(S(C)=O)cc21 (stereo unspecified)	i	i	i	i	95.7
CCCn1c(N)c(C(=O)CSc2nnc(-c3cccs3)n2C2CC2)c(=O)[nH]c1=O	48.4	nt	nt	i	nt
Cc1ccc(/C=N/NC(=O)CSc2nnc(-c3ccc(Cl)cc3)n2-c2ccc(Cl)cc2)o1	i	i	i	84	i
COc1ccc(CCNc2ccc(S(=O)(=O)N3CCN(C)CC3)cc2[N+](=O)[O-])cc1	i	i	i	i	64.7
CCN(CC)CCN(C(=O)c1ccco1)c1nc2c(C)c(C)ccc2s1	nt	i	i	nt	nt
Cc1ccc(S(=O)(=O)Nc2cccc3cccnc23)cc1	i	i	i	i	i
NNc1nc(-c2ccccc2Cl)nc2sc3c(c12)CCCC3	?	i	i	53	i
O=C(CCCc1ccccc1)Nc1ccnn1C1CCN(Cc2ccc(Cl)cc2)CC1	i	i	i	i	35
CN1/C(=C\C=C(/C#N)C(=O)Nc2ccccc2F)C(C)(C)c2ccccc21	i	i	62	i	i
Cc1ccc2oc(-c3cccc(NC(=O)c4sc5c([N+](=O)[O-])cccc5c4Cl)c3)nc2c1	nt	i	i	nt	nt
N/C(Cc1cccc2ccccc12)=N\OC(=O)c1cccs1	i	i	i	i	i
CCOc1ccccc1-n1nnc(-c2nc(-c3ccccc3C)no2)c1C	nt	i	i	nt	nt
O=C(OCc1nnc(-c2ccc([N+](=O)[O-])cc2)o1)C1CCN(C(=O)c2ccc(F)cc2)CC1	i	i	i	i	35
COc1ccc(-c2nnc(SCCC(=O)O)n2C)cc1OC	i	i	i	i	34
Cc1ccccc1NC(=O)c1ccc(F)c(S(=O)(=O)N(C)C2CCCCC2)c1	nt	i	i	nt	nt
O=C(CC1NCCc2ccccc21)Nc1ccc(Cl)cc1 (stereo unspecified)	i	i	i	i	44
CN(C)CCNC(=O)c1coc(=O)c(Br)c1	i	i	i	i	i
COC(=O)c1ccc(C)c(NC(=O)c2ccc(CN3CCc4ccccc4C3)cc2)c1	i	i	i	i	78
SMILES	D2 ag-1	D2 PAM-1	D2 ag-2	D2 PAM-2	D2 antagonist
CCOC(=O)c1c(C)[nH]c(C)c1C(=O)COC(=O)c1ccc(O)cc1	i	i	i	i	i
NNC(=O)/C(=C\c1cccs1)NC(=O)c1ccccc1	i	i	i	i	31
CN(C)S(=O)(=O)c1cccc(NC(=O)CCNC(=O)Nc2ccccc2)c1	i	nt	nt	i	nt
C/C(=N\NC(=O)c1ccc(Cn2cc(Br)cn2)o1)c1cccc(NC(=O)C(C)(C)C)c1	i	i	i	i	i
Cc1ccc(Cn2ccnc2SCC(=O)Nc2nc3ccccc3s2)cc1	nt	i	i	nt	nt
O=C1C2C3C=CC(C4CC34)C2C(=O)N1/N=C/c1cccs1 (stereo unspecified)	i	i	i	61	i
Cc1nc(COc2ccc(C(=O)NCc3ccccc3CN3CCCCC3)cc2)cs1	i	i	i	i	i
